ATXN2 expr inh – ATXN2 expression inhibition. Potency, µM (top dose mostly 57 µM), inactives show at the highest dose activity change, negative = inhibition, usual class: inhibitors. AID 1745845. 0.72% of 360,000 active. HEK-293 ATXN2-luciferase reporter, luminescence, 24 h; also: potency is read from the fitted curve at half-maximal effect; % is scaled to controls: 0 for no effect and ±100 for the full control effect; nearly all actives have a fitted effect of over 55% in size
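qHTS (up to 57 uM final) was run with 24 h compound exposure of reporter cells at 37 °C. Each well was multiplexed: SteadyGlo luminescence measured ATXN2-luciferase expression after a fluorogenic Gly-Phe-AFC viability readout (25 uM final).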
HepG2 viability – kills HepG2 cells in TGF-b inhibitor counter-screen; HepG2 CAGA-GFP viability, ATP luminescence, 18 h; Potency, µM (doses to about 46.1 µM), inactives show at the highest dose activity change, negative = cytotoxicity, actives largely listed as cytotoxic; 0.76% of 410,000 active; also: potency is read from the fitted curve at half-maximal effect
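HepG2 CAGA-GFP cells (1000/well, DMEM with 1% FBS) received compound, then TGF-beta at 500 pg/mL final, and were incubated 18 hours at 37 degrees C. Viability was read by CellTiter-Glo luminescence. Media-only wells were set as complete cell-killing and DMSO as no toxicity.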
ATXN viability – cell viability loss in ATXN counter-screen; S2 cells (HEK-293 line with an ATXN2-luciferase reporter) viability, CellTiter-Fluor protease fluorescence, 24 h; Potency, µM (doses to about 56.7 µM), usual class: cytotoxic; 0.49% of 400,000 active; also: potency is read from the fitted curve at half-maximal effect; nearly all actives have a fitted effect of over 40% in size
TGFb inhibitor – TGF-b pathway inhibition | Potency, µM (series often up to 46.1 µM), for inactives: top-dose activity, negative = inhibition, usual class: inhibitors | AID 588855 | HepG2 CAGA-GFP TGF-b/SMAD3 reporter, GFP fluorescence, 18 h; TGF-beta stimulated, 500 pg/mL final | 1.2% of 410,000 active; also: potency is read from the fitted curve at half-maximal effect; % is scaled to controls: 0 for no effect and ±100 for the full control effect; nearly all actives have a fitted effect of over 65% in size
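First, reporter cells (HEPG2 CAGA-GFP) rested 2 h at 37 degrees C. Next, compounds were pinned in and TGF-beta added to 500 pg/mL final. After 18 h, GFP was imaged per cell and summed per well.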
IL-1B inflam inh – inhibitors of inflammasome signaling (IL-1 beta secretion); AID 743279; activity change, % at 57.5 µM; 4.7% of 360,000 active; THP-1 LPS/ATP IL-1B secretion, AlphaLISA, 16 h; stronger effect = lower value; in the data active = activity change below about -50%; inconclusive = mostly about -30% to -49%; also: % is scaled to controls: 0 for no effect and ±100 for the full control effect
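THP-1 cells pretreated 1 hr with compounds (up to 57.5 uM final), then stimulated with LPS (250 ng/mL final) plus ATP (1.25 mM final); secreted IL-1B measured by AlphaLISA after 16 hr, decreased signal indicating inhibition.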
Starred values were filed as active, the others as inactive; i = inactive; ? = inconclusive; · = not tested or not shown. In the library only some 5.7% were active in any assay of this set; here they are far more common. Unless noted, calls follow the shape of the dose curve; as a rule, active = well fitted curve in the direction sought with a large enough effect; inconclusive = small, poorly fitted or top-dose-only effect, or another doubt; inactive = no such curve, though single readings can be large; an effect the other way counts as inactive or inconclusive.

SMILES | ATXN2 expr inh | HepG2 viability | ATXN viability | TGFb inhibitor | IL-1B inflam inh
O=[N+]([O-])c1cc([N+](=O)[O-])c2cc3ccccc3nc2c1 | 17.6% | -2.3% | ? | ? | -102.0*
CC(C)CC(N)c1csc(NC(=O)Nc2ccccc2C(C)C)n1 (stereo unspecified) | ? | -98.2% | ? | ? | ?
Cc1ccc2[nH]c(=O)c(CN(Cc3ccccc3)Cc3nnnn3C3CCCC3)cc2c1 | -34.6% | -24.8% | i | 11.7% | -71.7*
Oc1ccc(Br)cc1/C=N/Nc1nc(N2CCCCC2)nc(N2CCOCC2)n1 | 3.3% | 4.8% | i | 16.0% | ?
O=C(Nc1nnc(-c2ccco2)o1)c1ccc2ccccc2c1 | ? | -7.8% | ? | ? | -1.6
CC(C)(C)c1cc(NC(=O)CCl)n(-c2ccccc2)n1 | ? | 9.4% | ? | -8.2% | -93.2*
CCCCCCCCOC(=O)c1c(CSC(=N)N)n(C)c2cc(Br)c(OC(C)=O)cc12 | · | 11.2µM* | 31.6µM* | ? | -3.2
CCN(CC)S(=O)(=O)c1ccc2c(c1)N(CC(=O)N1CCN(c3cccc(C)c3C)CC1)C(=O)CO2 | -35.9% | -9.0% | ? | ? | ·
CC(C)c1ccc(NC(=O)Nc2nc(C(N)COCc3ccccc3)cs2)cc1 (stereo unspecified) | ? | 10µM* | ? | 11.2µM* | ?
CCCCC[C@@H](/C=C/C1C(=O)C=C[C@H]1C/C=C\CCCC(=O)OC)OC(C)=O (stereo partly specified) | ? | -71.1% | · | ? | -100.9*
Oc1c(C(Nc2ccccn2)c2ccccc2F)ccc2cccnc12 (stereo unspecified) | · | -1.3% | · | 1.41µM* | ·
CCc1cccc(NC(=O)CSc2nncn3c2cc2sccc23)c1 | · | -58.0% | · | ? | ·
C=CCn1c(N)c(C(=O)Nc2cccc(C)c2)c2nc3ccccc3nc21 | -6.2% | -10.7% | i | -36.1% | -60.8*
C/C(=N\OC(=O)Nc1ccc(Cl)cc1)c1ncc(C(F)(F)F)cc1N1CCOCC1 | 26.5% | -18.7% | i | -9.4% | ?
COc1cccc(-c2nc(SCC(=O)Nc3ccc4c(c3)OCCO4)c(-c3ccc(C)cc3)[nH]2)c1 | ? | -5.3% | ? | ? | ·
O=C(CSc1ccccn1)Nc1ccc(F)c([N+](=O)[O-])c1 | 7.5% | -12.0% | i | -8.4% | -76.2*
Cc1ccccc1NC(=O)Cn1c(=O)n(CCC(=O)NCc2ccc3c(c2)OCO3)c(=O)c2sccc21 | · | 13.9% | · | 0.2% | ·
CCCCCc1ccc(OCCOCCn2c[n+](C)c3ccccc32)c(CCCCC)c1 | · | -113.0% | 17.8µM* | ? | -94.1*
O=C(C[n+]1ccncc1)c1ccc(Br)cc1 | · | -37.5% | · | -12.6% | ·
C/C(CCc1ccc2c(c1)OCO2)=N\NC(=S)NC(C)C | 7.94µM* | -71.0% | 7.08µM* | ? | -10.0
Cc1ccc2c(c1)/C(=C/c1ccc(F)cc1)C(=O)N2 | · | 10µM* | ? | ? | -74.6*
O=c1ccc2ccccc2c2ccccc12 | 5.01µM* | -60.8% | ? | 12.6µM* | -115.4*
O=c1nc(N/N=C/c2ccccn2)cn[nH]1 | 6.31µM* | -13.3% | i | 5.7% | 159.5
Cn1nc(-c2cccnc2)nc2c(=O)n(C)c(=O)nc1-2 | · | 2.82µM* | · | 2.24µM* | ·
CCCCNc1nc2c(S(=O)(=O)c3ccc(Br)cc3)nnn2c2ccsc12 | · | -10.7% | · | 10.4% | ·
SMILES | ATXN2 expr inh | HepG2 viability | ATXN viability | TGFb inhibitor | IL-1B inflam inh
Cc1nc(Oc2ccc(S(=O)(=O)N3CCOCC3)cc2Cl)c2c3c(sc2n1)CCCC3 | ? | -5.3% | i | -33.7% | -51.5*
Cc1cc(Cl)ccc1NC(=O)CN1C(=O)C(=O)c2ccccc21 | -4.7% | -31.1% | i | -13.9% | ·
Oc1ccc(/C=N/NC(=S)NC2CC3CCC2C3)cc1 (stereo unspecified) | 65.3% | -30.2% | i | -27.4% | -66.1*
Cc1cccc2c1CC[C@H](CN1CCC(c3c(Cl)cccc3Cl)CC1)C[C@@H]2O | -24.3% | · | · | · | ·
O=C1C(=Cc2ccc(F)cc2)CCc2ccccc21 | 36.3% | · | i | · | -13.0
COc1ccccc1CN(C)C(=O)c1ccc(COc2ccccc2)cc1 | -16.1% | -9.5% | i | ? | -75.7*
C[N+]1(CC(=O)c2ccc(I)cc2)CCOCC1 | · | 2.5% | · | -2.7% | ·
COc1ccc(NC2=C(NCCO)C(=O)c3ccccc3C2=O)cc1 | -5.0% | -41.8% | i | -12.2% | 11.0
COCCNCC(O)CON=C1c2ccccc2-c2ccccc21 (stereo unspecified) | -25.8% | 0.3% | i | -2.3% | -76.6*
CC(C)CCC(CCN1CCOCC1)c1ccc2c(c1)OCO2 (stereo unspecified) | -17.3% | -31.0% | i | -6.0% | -9.4
CCC1=Nc2cc(C(=O)NCc3ccc(C)cc3)ccc2Sc2ccc(C)cc21 | · | -15.6% | · | -21.2% | ·
NCCSc1c(-c2ccccc2)[nH]c2ccccc12 | -19.5% | -30.6% | i | -15.1% | -21.4
COc1ccc(/C=C/C(=O)Nc2ccc3nc(N4CCC(C)CC4)cc(C)c3c2)cc1OC | · | -20.0% | · | -28.6% | ·
CCCCNc1c(-c2ccc(SC(C)CC)c(OC)c2)nc2ccc(Cl)cn12 (stereo unspecified) | 4.5% | -5.3% | i | ? | -68.3*
Cc1cccc(N2CCN(C(=O)Cn3nc(Cc4cccnc4)c4ccccc4c3=O)CC2)c1C | · | -37.3% | · | ? | ·
O=C(O)C(=O)Nc1cccc(-c2nn[nH]n2)c1 | 1.3% | · | i | · | ·
CN(CCOc1ccc(Cl)cc1)C(=O)c1cccc(S(=O)(=O)N2CCN(c3ccc(F)cc3)CC2)c1 | ? | -2.6% | ? | ? | -3.2

Screening data as filed in PubChem.
